Some test systems named below: HCT-15 colon; HT29 colon; SNB-75 CNS; SNB-19 CNS; U251 CNS; PC-3 prostate; SK-MEL-5 melanoma; UACC-62 melanoma; LOX IMVI melanoma; SK-MEL-28 melanoma; SK-MEL-2 melanoma; EKVX NSCLC; SN12C renal; UO-31 renal; TK-10 renal; ACHN renal; CAKI-1 renal; A498 renal; CCRF-CEM leukemia; MOLT-4 leukemia.
Common to all, as to assay: NCI-60 one-dose screen, 48 h (100 = growth as untreated, 0 = no growth, -100 = all killed)
Conditions in all cases: 10 µM unless noted

The structures appear in SMILES notation. Compounds without any hit were thinned out: in the full panel of roughly 83,000, 20% have a hit.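 Single-concentration screen, 48 h exposure, 96-well plates. Endpoint: percent growth. Below 10 = active.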 Unmarked numbers belong to inactive results. Active and inactive are the calls of the source.

With `CC/C(=C(/c1ccc(Cl)cc1)c1ccc(OCCN2CCOCC2)cc1)c1ccccc1`, the growth is 94.1% with HCT-15 colon; 75.6% in the experiment on HT29 colon; 105% in the experiment on SNB-75 CNS; 98.6% with SNB-19 CNS; 93.6% with U251 CNS; 73.1% in the experiment on PC-3 prostate. Further, the growth with SK-MEL-5 melanoma is 108%; in the experiment on UACC-62 melanoma it was 88.2%; in the experiment with LOX IMVI melanoma, 108%; with SK-MEL-28 melanoma, 98.8%; with SK-MEL-2 melanoma it was 93.7%; in the experiment on EKVX NSCLC it was 85.1%. Further, the growth in the experiment with SN12C renal is 95.8%; in the experiment on UO-31 renal, 86.4%; in the experiment on TK-10 renal, 108%; with ACHN renal, 98.3%; in the experiment on CAKI-1 renal, 69.4%; in the experiment on A498 renal, 99.7%. Also, the growth was 83.9% in the experiment on CCRF-CEM leukemia and 86% in the experiment on MOLT-4 leukemia.
Turning to `COc1ccc(-c2[nH]c3ccccc3c2-c2ccc(OC)cc2)cc1`, the growth was 39.8% in the experiment on HCT-15 colon; 29.8% in the experiment on HT29 colon; 31.5% with SNB-75 CNS; 53.6% in the experiment with SNB-19 CNS; 44% with U251 CNS; 47.5% with PC-3 prostate. Also, the growth is 58.1% in the experiment on SK-MEL-5 melanoma; 56.7% in the experiment on UACC-62 melanoma; 46.3% in the experiment with LOX IMVI melanoma; 51.4% in the experiment with SK-MEL-28 melanoma; 64.6% in the experiment with SK-MEL-2 melanoma; 73.8% in the experiment on EKVX NSCLC. For the same molecule, the growth was 63.4% in the experiment with SN12C renal; 67.7% in the experiment with UO-31 renal; 87.4% with TK-10 renal; 65.3% with ACHN renal; 63.2% in the experiment on CAKI-1 renal; 45% in the experiment on A498 renal. Moreover, the growth is 9.28% (active) with CCRF-CEM leukemia and 49.9% in the experiment on MOLT-4 leukemia.
In the case of `C/C=C(/C)C(=O)O[C@@H]1CC(C)(C)CC2C34OC(=O)[C@@]21CC[C@@]3(C)[C@]1(C)CCC2C(C)(C)C(=O)CC[C@]2(C)C1C[C@@H]4Cl` (stereo not given in full), the growth in the experiment with HCT-15 colon was 99.3%; with HT29 colon it was 98%; in the experiment with SNB-75 CNS it was 76%; with SNB-19 CNS, 92%; in the experiment with U251 CNS, 92.1%; with PC-3 prostate it was 80.4%. Also, the growth is 98.4% with SK-MEL-5 melanoma; 85.3% in the experiment on UACC-62 melanoma; 94.1% in the experiment on LOX IMVI melanoma; 102% in the experiment on SK-MEL-28 melanoma; 103% in the experiment on SK-MEL-2 melanoma; 92% with EKVX NSCLC. Moreover, the growth is 102% in the experiment with SN12C renal; 84.2% in the experiment with UO-31 renal; 87.2% in the experiment with TK-10 renal; 102% with ACHN renal; 79.9% with CAKI-1 renal; 89.7% in the experiment with A498 renal. Further, the growth with CCRF-CEM leukemia was 98.1%; with MOLT-4 leukemia it was 99.6%.
On to `Cc1nc2cccc(NCCCCC(=O)NO)c2c(=O)n1-c1ccccc1`, for which the growth with HCT-15 colon was 71.6%; in the experiment with HT29 colon, 52.1%; with SNB-75 CNS it was 45.1%; with SNB-19 CNS, 65.5%; in the experiment on U251 CNS, 70.2%; in the experiment on PC-3 prostate it was 63%. For the same molecule, the growth in the experiment with SK-MEL-5 melanoma is 34.9%; in the experiment on UACC-62 melanoma it was 31.8%; with LOX IMVI melanoma, 75.8%; with SK-MEL-28 melanoma it was 58.3%; in the experiment with SK-MEL-2 melanoma, 55.9%; in the experiment on EKVX NSCLC it was 63.8%. For the same molecule, the growth is 69.8% with SN12C renal; 56.6% in the experiment with UO-31 renal; 37.1% in the experiment with TK-10 renal; 54.3% in the experiment on ACHN renal; 55.6% in the experiment with CAKI-1 renal; 48.5% in the experiment on A498 renal. Also, the growth in the experiment on CCRF-CEM leukemia was 25.3%; in the experiment on MOLT-4 leukemia, 25.1%.
Consider `CS(=O)(=O)Nc1cc(-c2ccc3ncnc(Nc4ccc(F)c(Cl)c4)c3c2)cnc1Cl`, for which the growth with HCT-15 colon was 8.37% (active); in the experiment with HT29 colon it was 9.63% (active); in the experiment on SNB-75 CNS it was -15.9% (active); with SNB-19 CNS, 20.1%; in the experiment with U251 CNS it was 3.05% (active); in the experiment with PC-3 prostate, -7.94% (active). For the same molecule, the growth with SK-MEL-5 melanoma was -93.5% (active); in the experiment with UACC-62 melanoma, -8.21% (active); with LOX IMVI melanoma, -23.8% (active); in the experiment on SK-MEL-28 melanoma it was 14.8%; in the experiment with SK-MEL-2 melanoma it was -7.25% (active); in the experiment with EKVX NSCLC, -3.92% (active). Further, the growth is 10.2% in the experiment with SN12C renal; -3.81% (active) in the experiment with UO-31 renal; -14.5% (active) in the experiment on TK-10 renal; 14.6% with ACHN renal; 3.33% (active) in the experiment with CAKI-1 renal; -59.3% (active) with A498 renal. Moreover, the growth was 9.76% (active) in the experiment on CCRF-CEM leukemia and -19.9% (active) in the experiment with MOLT-4 leukemia.
`CCOC(=O)CC1CSC(c2cccc(Cl)c2)=N1` (stereo not given): the growth in the experiment on HCT-15 colon was 106%; in the experiment with HT29 colon it was 102%; in the experiment on SNB-75 CNS it was 106%; in the experiment on SNB-19 CNS, 106%; in the experiment with U251 CNS, 102%; with PC-3 prostate it was 103%. The growth is 100% with SK-MEL-5 melanoma; 101% in the experiment on UACC-62 melanoma; 95.7% with LOX IMVI melanoma; 110% in the experiment on SK-MEL-28 melanoma; 109% with SK-MEL-2 melanoma; 100% in the experiment on EKVX NSCLC. In addition, the growth with SN12C renal is 106%; with UO-31 renal, 96.4%; in the experiment on TK-10 renal, 92.1%; with ACHN renal, 109%; in the experiment with CAKI-1 renal, 97.8%; with A498 renal, 81.9%. Moreover, the growth is 102% with CCRF-CEM leukemia and 95% in the experiment with MOLT-4 leukemia.

The record behind these values is PubChem BioAssay (NCI).
